This note sets out measurements from PubChem BioAssay (EPA / NIEHS).

A short description of test [1]: ATG_CRE_CIS: Attagene CIS-FACTORIAL HepG2 Assay for human cAMP Responsive Element (CRE) binding protein 3 (AID 2282926). The conditions noted are these: HepG2 CRE cis-reporter, Attagene multiplexed mRNA; actives raise or lower the signal. In outline: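 Liver-derived HepG2, transfected with a CRE-containing reporter panel, exposed 24 h; transcript levels sized and quantified by capillary electrophoresis of labelled amplicons; signal changes either way referenced to vehicle.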

Test [2] concerns the target CCAAT/enhancer-binding protein beta (Homo sapiens) (UniProt P17676). The test is described as follows: ATG_C_EBP_CIS: Attagene CIS-FACTORIAL HepG2 Assay for human CCAAT/Enhancer Binding Protein (C/EBP) beta (AID 2282927). Particulars: HepG2 Attagene cis-factorial transcription factor reporter; actives raise or lower the signal. In a few lines:
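Following a 24 h incubation with test chemical, transfected HepG2 cells yielded RNA whose reporter transcripts were quantified by RT-PCR and fluorescent capillary electrophoresis, with DMSO serving as baseline for bidirectional fitting.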

For test [3], the target named is Aryl hydrocarbon receptor (Homo sapiens) (UniProt P35869). Kind of test: ATG_Ahr_CIS: Attagene CIS-FACTORIAL HepG2 Assay for human Aryl Hydrocarbon Receptor (Ahr) (AID 2282930). Particulars: HepG2 AhR cis-factorial reporter transcription; actives raise or lower the signal. In outline: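 Values derive from bidirectional fitting against DMSO negative control. Underlying signal: cis-element reporter mRNA in transiently transfected HepG2, harvested 24 h post-dose and measured by RT-PCR plus capillary electrophoresis.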
Sequence of Aryl hydrocarbon receptor (Homo sapiens) (P35869 whole entry, looked up): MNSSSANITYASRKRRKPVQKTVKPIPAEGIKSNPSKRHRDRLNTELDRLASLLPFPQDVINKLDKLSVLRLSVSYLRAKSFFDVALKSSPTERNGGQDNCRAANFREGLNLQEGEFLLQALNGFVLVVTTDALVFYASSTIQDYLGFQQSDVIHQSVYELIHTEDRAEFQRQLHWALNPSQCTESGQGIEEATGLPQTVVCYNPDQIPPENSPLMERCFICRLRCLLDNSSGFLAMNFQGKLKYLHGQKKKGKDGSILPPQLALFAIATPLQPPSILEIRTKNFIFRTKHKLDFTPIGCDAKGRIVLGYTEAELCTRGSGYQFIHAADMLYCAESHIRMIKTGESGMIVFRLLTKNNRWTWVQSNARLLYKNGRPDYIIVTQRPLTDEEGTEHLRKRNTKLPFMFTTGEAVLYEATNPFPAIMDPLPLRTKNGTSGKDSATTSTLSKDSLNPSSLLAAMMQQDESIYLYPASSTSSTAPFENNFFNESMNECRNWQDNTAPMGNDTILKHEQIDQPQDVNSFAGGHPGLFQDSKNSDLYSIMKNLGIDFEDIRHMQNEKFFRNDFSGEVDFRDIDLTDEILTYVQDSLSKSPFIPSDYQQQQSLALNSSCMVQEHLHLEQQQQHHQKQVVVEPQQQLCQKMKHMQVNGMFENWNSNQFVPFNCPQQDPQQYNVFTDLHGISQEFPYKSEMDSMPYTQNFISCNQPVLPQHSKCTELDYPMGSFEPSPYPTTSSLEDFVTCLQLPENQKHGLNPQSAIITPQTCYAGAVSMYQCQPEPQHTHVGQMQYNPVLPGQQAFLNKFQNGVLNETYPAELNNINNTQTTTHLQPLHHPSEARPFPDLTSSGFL

A short description of test [4]: ATG_AP_1_CIS: Attagene CIS-FACTORIAL HepG2 Assay for human Activator Protein 1 (AP-1) (AID 2282931). Particulars: HepG2 Attagene cis-factorial AP-1 reporter mRNA; actives raise or lower the signal. In a few lines: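 After 24 h incubation with test chemical, RNA from transfected HepG2 cells was reverse-transcribed, amplified, fluorescently labelled and digested before capillary electrophoresis. Reporters were driven by cis-regulatory promoters; activity fitted bidirectionally versus DMSO.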

Test [5] can be described thus: ATG_BRE_CIS: Attagene CIS-FACTORIAL HepG2 Assay for human Bone Morphogenetic Protein (BMP) Response Element (BRE) (AID 2282933). Particulars: HepG2 BMP response element reporter, Attagene transcription factor profiling; actives raise or lower the signal. In a few lines:
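HepG2 cells transiently transfected with CIS reporter units (endogenous TF activity, BMP response element), dosed 24 h. Reporter mRNA quantified by RT-PCR, fluorescent labelling and capillary electrophoresis; bidirectional fit vs DMSO baseline.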

Test [6] is described as follows: ATG_E_Box_CIS: Attagene CIS-FACTORIAL HepG2 Assay for human Enhancer Box (E-box) (AID 2282936). The conditions noted are these: HepG2 E-box cis-reporter transcription, actives raise or lower the signal. In a few lines: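 Endogenous transcription factor activity was sensed in human HepG2 liver cells through transfected cis-promoter reporter units. After 24 h of dosing, total RNA was reverse-transcribed and reporter cDNA resolved by capillary electrophoresis.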

A short description of test [7]: ATG_M_19_CIS: Attagene CIS-FACTORIAL HepG2 Assay for M19 Transcription Factor (Internal Marker) (AID 2282939). The conditions noted are these: HepG2 Attagene CIS-FACTORIAL M19 internal marker reporter; actives raise or lower the signal. In outline: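 HepG2 cells transiently transfected with cis-regulated multiplexed reporter units, dosed 24 h. Reporter mRNA quantified by RT-PCR and capillary electrophoresis; internal background marker fitted bidirectionally versus DMSO.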

Test [8] is described as follows: ATG_GLI_CIS: Attagene CIS-FACTORIAL HepG2 Assay for human Zinc Finger Protein GLI1 (AID 2282945). The conditions noted are these: HepG2, Attagene cis-factorial reporter mRNA, GLI element; actives raise or lower the signal. In outline:
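HepG2 cells transiently transfected with cis-promoter multiplexed reporter units report endogenous transcription factor activity. After 24 h chemical exposure, reporter mRNA was quantified by RT-PCR, 6-FAM labelling, HpaI digestion and capillary electrophoresis, with bidirectional fitting against DMSO.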

A short description of test [9]: ATG_M_06_CIS: Attagene CIS-FACTORIAL HepG2 Assay for M06 Transcription Factor (Internal Marker) (AID 2282950). The conditions noted are these: HepG2 Attagene CIS-FACTORIAL M06 internal marker reporter; actives raise or lower the signal. In a few lines: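 Internal background marker within multiplexed cis-reporter HepG2 system. Cells transiently transfected, dosed 24 h; reporter mRNA measured by RT-PCR, HpaI digestion and capillary electrophoresis. Bidirectional fit relative to DMSO.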

For test [10], the target named is Hypoxia-inducible factor 1-alpha (Homo sapiens) (UniProt Q16665). Kind of test: ATG_HIF1a_CIS: Attagene CIS-FACTORIAL HepG2 Assay for human Hypoxia Inducible Factor 1 (HIF1A) (AID 2282951). Particulars: HepG2 Attagene cis-factorial HIF1a reporter transcription; actives raise or lower the signal. In a few lines: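 Endogenous-TF cis reporter readout, human HepG2 cells, 24 h incubation; mRNA detected via RT-PCR and capillary electrophoresis fluorescence; DMSO-normalised bidirectional fitting.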
Sequence of Hypoxia-inducible factor 1-alpha (Homo sapiens) (Q16665 whole entry, looked up): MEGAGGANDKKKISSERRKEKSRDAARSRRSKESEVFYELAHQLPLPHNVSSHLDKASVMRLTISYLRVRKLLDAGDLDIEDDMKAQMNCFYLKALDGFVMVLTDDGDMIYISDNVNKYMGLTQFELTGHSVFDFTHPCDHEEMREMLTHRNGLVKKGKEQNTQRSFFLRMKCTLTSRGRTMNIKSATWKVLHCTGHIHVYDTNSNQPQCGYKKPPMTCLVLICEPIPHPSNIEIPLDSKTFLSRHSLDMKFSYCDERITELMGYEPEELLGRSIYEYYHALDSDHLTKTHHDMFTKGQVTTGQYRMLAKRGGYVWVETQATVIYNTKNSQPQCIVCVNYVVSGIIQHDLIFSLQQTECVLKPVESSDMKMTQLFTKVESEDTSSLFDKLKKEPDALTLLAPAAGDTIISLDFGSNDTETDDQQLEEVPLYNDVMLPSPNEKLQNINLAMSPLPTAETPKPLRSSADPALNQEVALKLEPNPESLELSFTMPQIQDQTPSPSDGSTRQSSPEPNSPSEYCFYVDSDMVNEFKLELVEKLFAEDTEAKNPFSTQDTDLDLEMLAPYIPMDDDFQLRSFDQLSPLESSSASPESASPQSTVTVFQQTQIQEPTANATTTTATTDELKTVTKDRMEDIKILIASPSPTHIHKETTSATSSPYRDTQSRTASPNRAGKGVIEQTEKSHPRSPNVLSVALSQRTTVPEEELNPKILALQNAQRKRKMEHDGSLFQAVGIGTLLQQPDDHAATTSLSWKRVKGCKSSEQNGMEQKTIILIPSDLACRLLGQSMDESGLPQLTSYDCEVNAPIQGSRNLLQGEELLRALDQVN

In test [11] the target is Hepatocyte nuclear factor 6 (Homo sapiens) (UniProt Q9UBC0). The test is described as follows: ATG_HNF6_CIS: Attagene CIS-FACTORIAL HepG2 Assay for human Hepatocyte Nuclear Factor 6 (HNF6) (AID 2282952). Particulars: HepG2 Attagene cis-factorial HNF6 reporter transcription; actives raise or lower the signal. In outline:
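Twenty-four-hour chemical treatment of reporter-transfected HepG2 cells precedes RNA isolation, DNase-treated reverse transcription and PCR of reporter sequences. Labelled fragments are sized by capillary electrophoresis and fitted bidirectionally versus DMSO.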

The target in test [12] is Heat shock factor protein 1 (Homo sapiens) (UniProt Q00613). Kind of test: ATG_HSE_CIS: Attagene CIS-FACTORIAL HepG2 Assay for human Heat Shock Transcription Factor 1 (HSE) (AID 2282953). Particulars: HepG2 HSE cis-reporter, Attagene RNA transcription; actives raise or lower the signal. In a few lines: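 HepG2 cells transfected with cis-promoter reporter units sensing endogenous transcription factor activity; reporter mRNA quantified 24 h post-dose by RT-PCR and capillary electrophoresis of 6-FAM-labelled products. Bidirectional fitting against DMSO.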
Sequence of Heat shock factor protein 1 (Homo sapiens) (Q00613 whole entry, looked up): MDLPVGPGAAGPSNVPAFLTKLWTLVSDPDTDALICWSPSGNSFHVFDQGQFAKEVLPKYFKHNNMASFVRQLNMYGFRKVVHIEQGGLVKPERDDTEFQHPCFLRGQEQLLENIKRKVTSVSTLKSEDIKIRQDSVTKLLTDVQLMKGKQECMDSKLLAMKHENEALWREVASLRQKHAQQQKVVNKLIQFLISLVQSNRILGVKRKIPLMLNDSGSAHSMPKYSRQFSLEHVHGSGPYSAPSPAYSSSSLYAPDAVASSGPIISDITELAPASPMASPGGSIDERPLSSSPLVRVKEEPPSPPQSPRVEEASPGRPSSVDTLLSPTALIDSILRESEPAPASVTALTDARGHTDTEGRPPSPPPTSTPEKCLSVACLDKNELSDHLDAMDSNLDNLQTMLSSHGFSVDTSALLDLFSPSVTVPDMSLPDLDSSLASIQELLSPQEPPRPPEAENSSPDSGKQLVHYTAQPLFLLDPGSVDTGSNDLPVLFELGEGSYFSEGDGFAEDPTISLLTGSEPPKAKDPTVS

The nature of test [13]: ATG_TA_CIS: Attagene CIS-FACTORIAL HepG2 Assay for human TA Basal Promoter (AID 2282964). Particulars: HepG2 Attagene CIS-factorial TA basal promoter reporter; actives raise or lower the signal. In a few lines: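 HepG2 cells transiently transfected with multiple reporter units under cis promoter elements, reporting endogenous transcription factor activity; this endpoint tracks the TA basal promoter as background control. Reporter mRNA after 24 h dosing measured by RT-PCR/capillary electrophoresis; bidirectional fits versus DMSO.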

Test [14] is described as follows: ATG_VDRE_CIS: Attagene CIS-FACTORIAL HepG2 Assay for human Vitamin D Receptor Element (VDRE) (AID 2282968). Particulars: HepG2 VDRE cis-reporter transcription, actives raise or lower the signal. In outline: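 Steps: transfect HepG2 with multiple reporter transcription units; dose chemicals 24 h; isolate RNA; RT-PCR; label with 6-FAM primer extension; HpaI digest; capillary electrophoresis. Curves fitted both directions against DMSO.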

The target of test [15] is X-box-binding protein 1 (Homo sapiens) (UniProt P17861). The test is described as follows: ATG_Xbp1_CIS: Attagene CIS-FACTORIAL HepG2 Assay for human X-box Binding Protein 1 (XBP1) (AID 2282972). The conditions noted are these: HepG2 XBP1 cis-element reporter, Attagene multiplex; actives raise or lower the signal. In outline:
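Changes in reporter transcript abundance, read by RT-PCR and capillary electrophoresis, reflect endogenous transcription factor activity. Transfected HepG2 cells received compound for 24 hours; DMSO defined baseline for bidirectional analysis.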

For test [16], the target named is Nuclear respiratory factor 1 (Homo sapiens) (UniProt Q16656). Kind of test: ATG_NRF1_CIS: Attagene CIS-FACTORIAL HepG2 Assay for human Nuclear Respiratory Factor 1 (NRF1) Orphan Gene (AID 2282987). Particulars: HepG2 NRF1 cis-element reporter, Attagene multiplex; actives raise or lower the signal. In a few lines:
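Endogenous factor activity was captured via cis-element-driven reporter transcripts in HepG2 cells. Following 24 h chemical treatment, transcripts were quantified by RT-PCR and capillary electrophoresis.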

Test [17] deals with Myc proto-oncogene protein (Homo sapiens) (UniProt P01106). Kind of test: ATG_Myc_CIS: Attagene CIS-FACTORIAL HepG2 Assay for human Myelocytomatosis (Myc) Proto-Oncogene Transcription Factor (AID 2282990). The conditions noted are these: HepG2, Attagene cis-reporter transcription factor activity; actives raise or lower the signal. In outline: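 Multiplexed cis-reporter transcription in HepG2 cells after 24 h chemical treatment. Reporter mRNA measured by RT-PCR and capillary electrophoresis fluorescence; activity fitted bidirectionally against DMSO control.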
Sequence of Myc proto-oncogene protein (Homo sapiens) (P01106 whole entry, looked up): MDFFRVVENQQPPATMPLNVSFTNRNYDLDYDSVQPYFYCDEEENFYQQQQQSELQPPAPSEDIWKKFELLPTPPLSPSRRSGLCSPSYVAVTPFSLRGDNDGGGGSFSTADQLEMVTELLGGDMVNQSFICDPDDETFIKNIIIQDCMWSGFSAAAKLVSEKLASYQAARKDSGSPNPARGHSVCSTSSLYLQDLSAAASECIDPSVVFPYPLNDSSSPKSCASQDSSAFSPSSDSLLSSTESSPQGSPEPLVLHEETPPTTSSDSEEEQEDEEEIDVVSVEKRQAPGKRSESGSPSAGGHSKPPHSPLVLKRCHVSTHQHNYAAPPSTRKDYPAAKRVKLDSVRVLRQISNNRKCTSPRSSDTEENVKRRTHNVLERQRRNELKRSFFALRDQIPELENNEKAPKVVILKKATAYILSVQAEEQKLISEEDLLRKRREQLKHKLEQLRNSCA

A short description of test [18]: ATG_NRF2_ARE_CIS: Attagene CIS-FACTORIAL HepG2 Assay for human Nuclear Factor Erythroid 2 Related Factor 2 (NFR2) response to Antioxidant Response Elements (ARE) (AID 2282992). Particulars: HepG2 Attagene ARE/NRF2 reporter, transcription factor activity; actives raise or lower the signal. In outline: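 Using transiently transfected HepG2 cells exposed for 24 h, reporter mRNA levels were determined by RT-PCR with fluorescent primer extension and capillary electrophoresis, analysed for gain or loss of signal against DMSO.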

Test [19] can be described thus: ATG_Oct_MLP_CIS: Attagene CIS-FACTORIAL HepG2 Assay for human Octamer-Binding Transcription Factor (Oct) (AID 2282993). The conditions noted are these: HepG2 Attagene cis-factorial Oct reporter, mRNA; actives raise or lower the signal. In a few lines: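 HepG2 cells transiently transfected with cis-element-driven reporter transcription units (endogenous TF activity); 24 h compound exposure. Reporter mRNA quantified by RT-PCR, 6-FAM labelling, HpaI digestion and capillary electrophoresis; bidirectional fit versus DMSO baseline.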

The target of test [20] is Cellular tumor antigen p53 (Homo sapiens) (UniProt P04637). The test is described as follows: ATG_p53_CIS: Attagene CIS-FACTORIAL HepG2 Assay for human p53 Transcription Factor (AID 2282994). The conditions noted are these: HepG2 p53 cis-element reporter, Attagene mRNA; actives raise or lower the signal. In a few lines:
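In HepG2 cells, reporter transcription units under cis-regulatory promoters were transiently introduced. Following 24 h treatment, RNA was processed to labelled, digested cDNA fragments read by capillary electrophoresis; fitting was bidirectional versus DMSO.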

Each structure is given as a SMILES string. Active and inactive are the calls of the source. Rule for the calls: active = hit-call score of the fitted dose curve at least 0.9, where 1 is the maximum; inactive = score below 0.9.

Sequence of CCAAT/enhancer-binding protein beta (Homo sapiens) (P17676 whole entry, looked up): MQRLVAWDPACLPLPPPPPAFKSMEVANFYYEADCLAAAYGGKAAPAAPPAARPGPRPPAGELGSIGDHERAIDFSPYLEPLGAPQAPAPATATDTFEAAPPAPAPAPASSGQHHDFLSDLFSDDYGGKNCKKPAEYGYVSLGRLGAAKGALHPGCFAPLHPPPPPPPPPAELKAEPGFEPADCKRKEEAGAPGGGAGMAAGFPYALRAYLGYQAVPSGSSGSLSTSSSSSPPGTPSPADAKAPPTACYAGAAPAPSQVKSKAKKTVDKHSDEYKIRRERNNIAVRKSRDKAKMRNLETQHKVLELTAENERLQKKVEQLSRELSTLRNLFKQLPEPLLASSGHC
Sequence of X-box-binding protein 1 (Homo sapiens) (P17861 whole entry, looked up): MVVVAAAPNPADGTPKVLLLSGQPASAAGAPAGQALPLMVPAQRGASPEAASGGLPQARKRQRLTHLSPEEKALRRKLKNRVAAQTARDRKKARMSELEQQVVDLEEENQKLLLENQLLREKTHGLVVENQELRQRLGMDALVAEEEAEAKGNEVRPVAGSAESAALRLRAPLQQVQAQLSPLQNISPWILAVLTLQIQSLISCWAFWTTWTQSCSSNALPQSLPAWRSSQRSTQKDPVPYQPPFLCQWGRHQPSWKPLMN
Sequence of Cellular tumor antigen p53 (Homo sapiens) (P04637 whole entry, looked up, the tested form may be a part): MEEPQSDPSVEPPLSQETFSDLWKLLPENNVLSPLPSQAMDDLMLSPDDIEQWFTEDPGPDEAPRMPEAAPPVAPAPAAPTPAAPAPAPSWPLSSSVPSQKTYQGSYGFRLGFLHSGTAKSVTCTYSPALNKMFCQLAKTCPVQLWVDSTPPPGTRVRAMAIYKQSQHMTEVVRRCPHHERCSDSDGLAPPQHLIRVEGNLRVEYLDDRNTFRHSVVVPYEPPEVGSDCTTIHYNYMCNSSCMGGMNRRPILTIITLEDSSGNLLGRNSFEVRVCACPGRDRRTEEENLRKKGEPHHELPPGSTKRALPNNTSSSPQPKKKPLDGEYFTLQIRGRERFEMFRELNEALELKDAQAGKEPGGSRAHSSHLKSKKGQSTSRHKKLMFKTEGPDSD
Sequence of Nuclear respiratory factor 1 (Homo sapiens) (Q16656 whole entry, looked up): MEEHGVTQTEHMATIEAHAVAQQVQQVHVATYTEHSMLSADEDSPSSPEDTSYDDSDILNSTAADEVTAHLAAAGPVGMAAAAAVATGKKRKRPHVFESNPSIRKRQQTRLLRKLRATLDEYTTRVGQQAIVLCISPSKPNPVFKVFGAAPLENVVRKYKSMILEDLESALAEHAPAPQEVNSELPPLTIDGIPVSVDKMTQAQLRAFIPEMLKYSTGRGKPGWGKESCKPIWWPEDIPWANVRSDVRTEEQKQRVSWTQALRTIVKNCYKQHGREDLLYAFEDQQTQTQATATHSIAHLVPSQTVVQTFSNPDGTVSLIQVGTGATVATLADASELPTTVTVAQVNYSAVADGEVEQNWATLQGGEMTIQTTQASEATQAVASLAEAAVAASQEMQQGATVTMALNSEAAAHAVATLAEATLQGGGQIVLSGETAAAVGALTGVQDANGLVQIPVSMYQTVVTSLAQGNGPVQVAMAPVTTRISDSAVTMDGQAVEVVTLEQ
Sequence of Hepatocyte nuclear factor 6 (Homo sapiens) (Q9UBC0 whole entry, looked up, the tested form may be a part): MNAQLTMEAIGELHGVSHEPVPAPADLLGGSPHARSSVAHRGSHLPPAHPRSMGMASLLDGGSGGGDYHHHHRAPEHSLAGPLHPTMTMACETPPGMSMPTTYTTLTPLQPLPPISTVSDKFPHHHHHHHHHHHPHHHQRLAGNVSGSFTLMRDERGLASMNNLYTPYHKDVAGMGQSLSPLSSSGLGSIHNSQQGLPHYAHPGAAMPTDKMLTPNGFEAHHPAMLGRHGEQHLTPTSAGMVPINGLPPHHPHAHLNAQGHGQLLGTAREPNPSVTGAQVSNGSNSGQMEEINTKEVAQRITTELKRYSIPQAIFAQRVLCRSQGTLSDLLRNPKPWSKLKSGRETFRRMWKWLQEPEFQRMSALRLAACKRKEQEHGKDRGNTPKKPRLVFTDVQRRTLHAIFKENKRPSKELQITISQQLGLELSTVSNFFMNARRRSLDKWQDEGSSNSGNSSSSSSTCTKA

As for `Nc1cc(Cl)cc(Cl)c1`, the compound was called inactive in test [1], in [2], in [3], in test [4], in test [5] and in test [6]. Moreover, the call in test [7], in test [8], in test [9], in test [10], in [11] and in [12] was inactive. Besides, the compound was classed as inactive in test [13], in [14], in test [15], in test [16], in test [17] and in test [18]. The compound was classed as inactive in test [19] and in test [20].

Usually AC50 stands for the midpoint of the concentration-response curve, whichever way the signal moves. Turning to `O=[N+]([O-])c1cc([N+](=O)[O-])c2ccccc2c1`, the compound was called inactive in [1], in [2], in test [5], in test [7], in [9] and in test [10]. For the same compound, the result in test [11], in test [12], in test [14], in [15], in test [16] and in [17] was inactive. Besides, the call in [19] and in test [20] was inactive. Moreover, the AC50 in test [3] is 8.37 µM (active); in test [4], 14.5 µM (active); in test [6], 10.5 µM (active); in test [18] it was 3.1 µM (active).

For `ClCCCCCCCl`, the result in test [1], in [2], in test [3], in test [4], in [5] and in test [6] was inactive. Besides, the outcome in test [9], in test [10], in test [11], in test [12], in test [13] and in test [14] was inactive. Moreover, the compound was called inactive in test [15], in test [17], in [18] and in test [19].

Regarding `O=S(=O)(c1ccccc1)c1ccccc1`, the compound was classed as inactive in test [1], in test [2], in test [3], in [4], in test [5] and in test [7]. The result in test [8], in test [9], in [10], in test [11], in [12] and in test [15] was inactive. Further, the compound was called inactive in test [17], in test [18], in test [19] and in test [20]. Also, the AC50 in test [14] was 31.4 µM (active).

On to `O=C(CCl)c1ccccc1`, for which the AC50 in [1] was 8.31 µM (active); in test [4], 59.3 µM (active); in test [6] it was 16.2 µM (active); in test [16], 54.4 µM (active); in test [18] it was 8.04 µM (active); in [20] it was 58.6 µM (active). The outcome in test [2], in [3], in [5], in test [7], in test [8] and in test [9] was inactive. The compound was classed as inactive in test [10], in [11], in test [12], in test [13], in test [14] and in [15]. For the same compound, the call in test [17] and in [19] was inactive.

In the case of `CC(C)[C@@H](C(=O)O[C@@H](C#N)c1cccc(Oc2ccccc2)c1)c1ccc(Cl)cc1`, the result in test [1], in [2], in test [3], in [4], in [5] and in test [6] was inactive. Also, the call in test [8], in [9], in test [10], in test [11], in test [12] and in test [13] was inactive. The result in test [15], in test [16], in [17], in [18], in [19] and in test [20] was inactive.

With `CCOP(=O)(OCC)Oc1ccc([N+](=O)[O-])cc1`, the outcome in test [1], in [2], in test [3], in test [4], in test [5] and in [7] was inactive. In addition, the outcome in test [8], in test [9], in test [10], in test [11], in test [12] and in test [14] was inactive. The result in test [15], in test [16], in test [17], in [18], in [19] and in test [20] was inactive.
